Screens from PubChem BioAssay.
BoNT-A LC inh2: BoNT/A light chain protease inhibitors, primary screen, biochemical, flow cytometry, MLPCN library. Botulinum neurotoxin type A light chain protease (Clostridium botulinum A str. ATCC 3502). AID 588499, 2011. multiplex microsphere protease substrate cleavage. 0.17% of 360,000 active. inhibition, % at 10 µM
BoNT F protease: BoNT/F light chain protease inhibitors, primary screen, biochemical, flow cytometry, MLPCN library | AID 588497, 2011 | Multiplex microsphere protease cleavage assay | 0.22% of 360,000 active | inhibition, % at 10 µM; in the data active means inhibition above about 35%, passing the limit was not always enough; inconclusive means no clear call, values can overlap the other calls
Anthrax LF inh2: Bacillus anthracis LF protease inhibitors, primary screen, biochemical, multiplex microsphere, MLPCN library. Lethal factor (Bacillus anthracis), P15917. multiplex microsphere protease cleavage assay. inhibition, % at 10 µM. 0.12% of 360,000 active. AID 588501, 2011
Target sequence (P15917 whole entry, looked up): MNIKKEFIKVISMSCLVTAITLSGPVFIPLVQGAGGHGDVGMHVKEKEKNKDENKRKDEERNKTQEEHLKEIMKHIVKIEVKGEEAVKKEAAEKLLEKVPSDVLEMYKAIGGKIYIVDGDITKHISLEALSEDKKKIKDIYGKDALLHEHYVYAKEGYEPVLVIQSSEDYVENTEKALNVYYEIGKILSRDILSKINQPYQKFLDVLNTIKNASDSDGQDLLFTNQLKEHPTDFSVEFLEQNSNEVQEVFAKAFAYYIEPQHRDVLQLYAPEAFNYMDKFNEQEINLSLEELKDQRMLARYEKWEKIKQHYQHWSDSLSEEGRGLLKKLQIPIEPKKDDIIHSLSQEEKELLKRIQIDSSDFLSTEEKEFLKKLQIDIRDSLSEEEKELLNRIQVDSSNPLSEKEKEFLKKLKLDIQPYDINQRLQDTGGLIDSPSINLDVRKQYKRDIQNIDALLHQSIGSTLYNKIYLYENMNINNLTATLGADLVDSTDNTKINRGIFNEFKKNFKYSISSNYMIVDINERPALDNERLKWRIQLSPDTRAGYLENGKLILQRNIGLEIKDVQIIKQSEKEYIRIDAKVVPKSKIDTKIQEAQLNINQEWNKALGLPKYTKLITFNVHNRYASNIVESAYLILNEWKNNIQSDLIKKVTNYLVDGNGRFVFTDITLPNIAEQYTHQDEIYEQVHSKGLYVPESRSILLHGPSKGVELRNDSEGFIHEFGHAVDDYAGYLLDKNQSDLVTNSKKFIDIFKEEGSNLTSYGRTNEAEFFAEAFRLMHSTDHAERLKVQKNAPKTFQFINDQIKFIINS
Autofluor counter: compound fluorescence in toxin protease inhibitor counterscreen. compound autofluorescence counterscreen, microsphere flow cytometry; active compounds read high. fluorescence intensity (test concentration not listed). 3.1% of 360,000 active. AID 624483; in the data active means fluorescence intensity above about 16000; inconclusive means no clear call, values can overlap the other calls
MazEF act: activators of E. coli MazEF toxin-antitoxin RNase, primary screen, biochemical, fluorescence, uHTS; Endoribonuclease toxin MazF (Escherichia coli (strain K12)), P0AE70; FAM/BHQ RNA-DNA oligo cleavage fluorescence, 5 h; activation, % at 20 µM; 0.32% of 350,000 active; AID 504720, 2011; in the data active means activation above about 50%
Numbers stand for hits; 0 = inactive; ? = inconclusive; - = not tested or not shown. Hits are enriched below; roughly 3.6% of the tested compounds scored in any of these assays. Unless noted, no stated cut-off is given here; in the data, active means inhibition above about 30%; inconclusive means no clear call, values can overlap the other calls; inactive means below that.

SMILES	BoNT-A LC inh2	BoNT F protease	Anthrax LF inh2	Autofluor counter	MazEF act
O=C(CSc1nnc(-c2cccs2)n1Cc1ccccc1)NCc1ccc2c(c1)OCO2	0	0	0	0	0
Cc1ccc(Cc2c(-c3ccc(Br)cc3)nc3cc(C)ccn23)cc1	0	0	0	0	0
CC(C)NC(=O)C1CCCN(S(=O)(=O)c2ccc(-n3cnnn3)cc2)C1 (stereo not given)	0	0	0	16890	0
COc1cccc(NC(=O)N(Cc2ccco2)C(C)c2cccs2)c1 (stereo not given)	0	0	0	0	0
CC(C)NC(=O)c1ccc(-c2cc(C(F)(F)F)ccc2Cl)o1	0	0	0	22154	0
COc1ccc(-c2c(C)nn3c(N4CCC(C(=O)NCCN(C)C)CC4)cc(C)nc23)cc1OC	0	0	0	23368	0
COc1ccc(CN(Cc2cc3cc(OC)c(OC)cc3[nH]c2=O)C(=O)NC2CCCCC2)cc1	0	0	0	22119	0
CCOC(=O)c1sc(NC(=O)CSc2ncn(-c3ccccc3)n2)nc1C	0	0	0	0	0
CCOc1cc2c3c(c1)C1(OCCO1)C(=O)N3C(C)(C)CC2C (stereo not given)	0	0	0	0	0
COc1cc2[nH]c(=S)n(C3CCCC3)c(=O)c2cc1OC	0	0	0	23713	0
CCCCOc1ccc(/C=N/NC(=S)Nc2cccc(C)c2C)cc1	0	0	0	0	0
CC1(C)CC(=O)c2c(O)cc(OCc3ccc(Br)cc3)cc2O1	0	0	0	22502	0
C=CCN(CC=C)Cc1c(C)[nH]c2c(C)c(C)ccc2c1=O	0	0	0	0	0
COc1ccc(-c2nc3oc4cc(OC)ccc4c(=O)c3c(=O)n2Cc2ccco2)cc1	0	0	0	20811	0
Cc1cccn2cc(-c3ccc(S(=O)(=O)N4CCCCC4)cc3)nc12	0	0	0	0	0
CCOCCC(=O)Nc1ccc2c(c1)c(=O)n(C)n2CC=C(C)C	0	0	0	0	-
Fc1ccccc1-c1nc(NCc2ccco2)c2ccccc2n1	0	0	0	0	0
O=C(CSCc1ccccc1)NCc1ccc2c(c1)OCO2	0	0	0	0	0
Cc1cccc(C(=O)Nc2cc(OCc3cccc(F)c3)c(Cl)cc2Cl)c1	?	0	0	19656	0
Cc1ccc(NC(=O)Cn2cnc3sc(C(=O)NCc4ccco4)c(C)c3c2=O)cc1Cl	0	0	0	21778	0
COc1ccc(C(=O)N2CCC2(C)C(=O)O)cc1F (stereo not given)	0	0	0	0	-
O=C(NC1CCCC1)c1ccc(CSCc2ccccc2F)o1	0	0	0	23171	0
COc1ccc(-c2noc(Cn3cc(S(=O)(=O)N4CCCC4)ccc3=O)n2)cc1	0	0	0	?	0
COc1ccc(N2C(=O)NC(=O)/C(=C\c3cn(C)c4ccccc34)C2=O)cc1	0	0	0	0	290.0
CCN1CCN(C(c2cccs2)C(C)NC(=O)c2cccc(OC)c2)CC1 (stereo not given)	0	0	0	0	0
SMILES	BoNT-A LC inh2	BoNT F protease	Anthrax LF inh2	Autofluor counter	MazEF act
Cc1ccc(C2=NN(CC(=O)O)C(=O)CC2)cc1	0	49.5	0	0	0
O=C(c1ccco1)c1cc2c(ccc3ccccc32)oc1=O	0	0	0	22410	0
O=[N+]([O-])c1cccc(C(=Nc2ccc(Cl)cc2)NO)c1	0	0	0	0	0
COc1ccc(C(=O)NCN2CCN(c3ccccc3)CC2)cc1OC	0	0	0	0	0
OC(c1ccc(Cl)cc1)c1ncc(-c2cccc(F)c2)[nH]1 (stereo not given)	0	0	0	0	-
O=C(NCc1ccc(Cl)cc1)c1noc2c1CCCC2	0	0	0	0	0
Cc1ccc(-c2cn3cccnc3n2)cc1NC(=O)c1c(-c2ccccc2Cl)noc1C	0	0	0	0	0
COc1ccc(-c2n[nH]c(=S)n2Cc2ccco2)cc1	0	0	0	21139	0
O=C(CSc1nc2cc(Cl)ccc2s1)NCc1ccc2c(c1)OCO2	0	0	0	0	63
Cc1cc(C)c2c(n1)sc1c(N3CCN(CCO)CC3)ncnc12	0	0	0	17147	0
CC(OC(=O)CCN=C1NS(=O)(=O)c2ccccc21)C(=O)Nc1ccc(N(C)C)cc1 (stereo not given)	0	0	0	0	0
Cc1ccc(CC(NC(=O)c2ccccc2)C(=O)NCC(=O)O)cc1 (stereo not given)	0	0	0	22985	0
Cc1cc(/C=C2/C(=O)N(C)C(=S)N2C)ccc1N1CCCC1	36	0	0	0	0
O=C(c1ccco1)N(c1ccccn1)c1ccccn1	?	0	0	22821	0
O=C(c1ccccc1)N1N=C(C(F)(F)F)CC1(O)c1ccccc1 (stereo not given)	0	0	38.5	0	0
COC(=O)N/N=C/c1cc(C)n(-c2ccc(F)cc2)c1C	0	0	0	0	0
Cc1ccc(NS(=O)(=O)c2ccc(NC(=O)c3cccs3)cc2)cc1	0	0	0	0	74
CC(C)CC(=O)N1CCC(O)(CS(=O)(=O)Cc2ccccc2Cl)CC1	?	0	0	21027	0
Cn1nc(CC(=O)NC2CCCCCC2)c2ccccc2c1=O	0	0	0	0	0
O=[N+]([O-])c1ccc2c(c1)CO[C@@]21O[C@H](CCO)C[C@H](O)[C@H]1O	0	0	0	0	-
O=C(Nc1ccc(Cl)c(Cl)c1)Nc1nccs1	0	0	0	0	0
Oc1c(C2=NCCNC(C(F)(F)F)=C2)ccc2ccccc12	0	0	0	0	0
COc1ccc(OC)c(-n2c(O)c(/C=C3\C=Nc4ccccc43)c(=O)[nH]c2=O)c1	0	0	0	0	0
CCN(CC)S(=O)(=O)c1ccc(C(=O)NCc2nnc(SCC(=O)OC)n2C)cc1	0	0	0	18096	0
COc1cccc(C(=O)NNC2=CC(=O)CC(C)(C)C2)c1	0	0	0	20933	0
SMILES	BoNT-A LC inh2	BoNT F protease	Anthrax LF inh2	Autofluor counter	MazEF act
CC(O)/C=C/c1ccc2ccccc2n1 (stereo not given)	0	0	0	17160	0
CN(Cc1ccccc1)C(=O)c1[nH]cnc1C(=O)Nc1ccccc1F	0	0	0	0	0
Cc1ccc(N2CCN(C(=O)N3CCCC3)CC2)cc1C	0	0	0	16586	0
COc1ccc(N=C2c3ccccc3-c3ccc([N+](=O)[O-])cc32)cc1	0	0	0	0	0
COc1ccc(N(CC(=O)NCC2CCCO2)S(=O)(=O)c2c(C)noc2C)cc1 (stereo not given)	?	0	0	23408	0
CC1(C)NC(=O)N(CC(O)CN2C(=O)NC(C)(C)C2=O)C1=O	0	0	0	23204	0
CN1C[C@H]2CON(C)[C@H]2C[C@H]1c1cccc(-c2ccccc2)c1	0	0	0	0	0
O=c1[nH]c(SCc2nc3c(cnn3-c3ccccc3)c(=O)[nH]2)nc2ccccc12	0	?	0	0	50.0
Cc1ccc(NC(=O)CSc2nc3ccccc3c(=O)n2CCCC(=O)N2CCCC2)cc1	0	0	0	22956	0
CCc1ccc2c(c1)CCCN2C(=O)c1ccccc1C(=O)O	0	0	0	19882	0
COc1ccc(CN2C(=O)c3cccnc3C2O)cc1 (stereo not given)	0	0	0	0	0
